Source: PubChem BioAssay
“And” between values parts separate entries of the source, which are not always exact repeats. Equal entries are not always repeated. For some assays here: Measured potencies and affinities stand elsewhere. Some compounds were tested as several samples or in several runs, with calls that do not always agree. The source made the active and inactive calls. Unless noted, no rule for the calls is given here.

How the values were obtained:
[1] = antimalarial activity against Dd2 strain (AID 2302;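 active = growth inhibition above 50% at the single 2 µM test dose, taken to imply half-maximal potency below 2 µM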;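 also: 0% = DMSO untreated growth and 100% = chloroquine plus artemisinin killed control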); conditions: P. falciparum Dd2 in RBCs, LDH growth readout, 72 h; at 2 µM; stronger effect = higher value
[2] = HepG2 cytotoxicity, primary screen, cytotoxicity control for P. falciparum antimalarial project, cell-based, ATP luminescence (AID 2303;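 active = inhibition above 50%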;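 also: 0% = DMSO wells and 100% = digitonin-killed cells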); conditions: HepG2 viability, 24-48 h, at 10 µM, stronger effect = higher value
[3] = target: L-lactate dehydrogenase (Plasmodium falciparum (isolate CDC / Honduras)) (UniProt Q27743); assay: PfLDH activity inhibition – cell lysate, 3D7 strain, counter-screen for P. falciparum growth inhibition project (AID 2304);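 also: 0% = vehicle and 100% = reference inhibitor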; conditions: P. falciparum 3D7 crude extract, LDH APAD/NBT absorbance; at 2 µM; stronger effect = higher value
Sequence of L-lactate dehydrogenase (Plasmodium falciparum (isolate CDC / Honduras)) (Q27743 whole entry, looked up): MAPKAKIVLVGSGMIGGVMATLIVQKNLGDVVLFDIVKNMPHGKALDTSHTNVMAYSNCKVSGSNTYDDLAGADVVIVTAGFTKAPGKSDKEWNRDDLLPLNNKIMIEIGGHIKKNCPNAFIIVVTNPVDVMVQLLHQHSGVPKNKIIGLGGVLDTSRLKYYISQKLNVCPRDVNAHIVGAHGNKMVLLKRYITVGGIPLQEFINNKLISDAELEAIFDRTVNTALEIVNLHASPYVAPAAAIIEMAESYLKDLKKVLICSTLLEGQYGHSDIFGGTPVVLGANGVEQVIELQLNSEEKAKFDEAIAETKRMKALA

[4] = inhibition of 3D7 malaria parasite growth – strain 3D7 (AID 2306);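 also: 0% = DMSO wells and 100% = chloroquine plus artemisinin control wells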; conditions: P. falciparum 3D7 erythrocytic growth, LDH absorbance, 72 h; at 2 µM; stronger effect = higher value
[5] = target: Calcium-dependent protein kinase 1 (Plasmodium falciparum (isolate 3D7)) (UniProt P62344); assay: PfCDPK1 kinase inhibitors, biochemical, TCAMS library (AID 1159585; cut-off not given, nearly all actives have IC50 up to about 0.98 µM;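 also: inhibitors leave more ATP so luminescence rises with inhibition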); conditions: recombinant PfCDPK1, Kinase-Glo ATP depletion luminescence
Sequence of Calcium-dependent protein kinase 1 (Plasmodium falciparum (isolate 3D7)) (P62344 whole entry, looked up): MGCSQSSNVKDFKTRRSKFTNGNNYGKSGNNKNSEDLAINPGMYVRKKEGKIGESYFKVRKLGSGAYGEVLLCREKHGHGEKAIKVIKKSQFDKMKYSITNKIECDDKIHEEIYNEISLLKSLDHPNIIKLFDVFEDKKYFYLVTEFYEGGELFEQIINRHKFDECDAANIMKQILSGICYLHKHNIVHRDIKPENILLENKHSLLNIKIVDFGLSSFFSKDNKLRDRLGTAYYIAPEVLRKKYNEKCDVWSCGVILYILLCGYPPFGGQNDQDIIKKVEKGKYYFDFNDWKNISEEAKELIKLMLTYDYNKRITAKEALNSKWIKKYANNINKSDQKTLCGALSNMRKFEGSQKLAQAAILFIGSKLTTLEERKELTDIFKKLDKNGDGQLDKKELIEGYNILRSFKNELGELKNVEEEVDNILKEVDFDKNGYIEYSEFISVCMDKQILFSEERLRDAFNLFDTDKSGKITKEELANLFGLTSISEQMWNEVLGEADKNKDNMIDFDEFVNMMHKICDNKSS

[6] = target: Plasmodium falciparum protein kinase 6 (PK6, PF3D7_1337100) (UniProt Q8IDW1); assay: PfPK6 kinase inhibitors, biochemical, TCAMS library (AID 1159586); conditions: recombinant PfPK6, Kinase-Glo ATP depletion luminescence
Sequence of Plasmodium falciparum protein kinase 6 (PK6, PF3D7_1337100) (Q8IDW1 1-305): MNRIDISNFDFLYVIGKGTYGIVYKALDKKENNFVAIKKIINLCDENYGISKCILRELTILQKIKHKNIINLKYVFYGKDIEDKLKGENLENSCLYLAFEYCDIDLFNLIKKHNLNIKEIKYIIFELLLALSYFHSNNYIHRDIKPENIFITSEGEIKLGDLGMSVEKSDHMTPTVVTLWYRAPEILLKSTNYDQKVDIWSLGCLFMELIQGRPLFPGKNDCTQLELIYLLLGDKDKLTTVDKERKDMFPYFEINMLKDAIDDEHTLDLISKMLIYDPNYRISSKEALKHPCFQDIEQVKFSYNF

[7] = target: Protein kinase 7 (PK7), Plasmodium falciparum 3D7 (PF3D7_0213400) (UniProt Q7YTF7); assay: inhibition of Plasmodium PK7 catalytic activity – biochemical, TCAMS antimalarial set, Kinase-Glo luminescence (AID 1159587); conditions: recombinant PfPK7, Kinase-Glo ATP depletion luminescence
Sequence of Protein kinase 7 (PK7), Plasmodium falciparum 3D7 (PF3D7_0213400) (Q7YTF7 1-343): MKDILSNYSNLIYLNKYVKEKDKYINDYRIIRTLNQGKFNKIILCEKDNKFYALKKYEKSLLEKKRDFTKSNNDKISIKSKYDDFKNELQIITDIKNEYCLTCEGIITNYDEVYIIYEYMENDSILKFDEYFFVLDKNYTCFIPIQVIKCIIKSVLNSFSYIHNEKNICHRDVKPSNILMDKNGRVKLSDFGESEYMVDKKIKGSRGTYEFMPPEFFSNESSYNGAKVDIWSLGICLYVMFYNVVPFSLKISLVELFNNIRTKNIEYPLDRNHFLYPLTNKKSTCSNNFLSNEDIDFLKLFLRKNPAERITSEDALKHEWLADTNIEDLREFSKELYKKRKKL

[8] = target: Calcium-dependent protein kinase 4 (Plasmodium falciparum (isolate 3D7)) (UniProt Q8IBS5); assay: PfCDPK4 kinase inhibitors, biochemical, TCAMS library (AID 1159588; cut-off not given, nearly all actives have IC50 up to about 0.91 µM); conditions: recombinant PfCDPK4, Kinase-Glo ATP depletion luminescence
Sequence of Calcium-dependent protein kinase 4 (Plasmodium falciparum (isolate 3D7)) (Q8IBS5 whole entry, looked up): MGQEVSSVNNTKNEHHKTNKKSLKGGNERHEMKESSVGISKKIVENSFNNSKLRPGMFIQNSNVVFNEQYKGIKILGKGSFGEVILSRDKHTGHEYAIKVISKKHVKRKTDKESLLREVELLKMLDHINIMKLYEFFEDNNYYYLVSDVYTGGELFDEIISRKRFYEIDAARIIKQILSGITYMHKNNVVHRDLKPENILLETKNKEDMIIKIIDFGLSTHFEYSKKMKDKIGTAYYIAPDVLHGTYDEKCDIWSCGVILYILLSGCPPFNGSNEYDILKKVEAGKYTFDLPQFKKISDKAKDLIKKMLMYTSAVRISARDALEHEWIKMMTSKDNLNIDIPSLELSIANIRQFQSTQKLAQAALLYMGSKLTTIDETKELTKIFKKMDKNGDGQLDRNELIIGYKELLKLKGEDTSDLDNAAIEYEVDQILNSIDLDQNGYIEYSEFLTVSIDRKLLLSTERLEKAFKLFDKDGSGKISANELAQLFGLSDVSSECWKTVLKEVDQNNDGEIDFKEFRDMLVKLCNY

CC(Cc1ccc(OCCCCOc2ccccc2)cc1)NCCC1CCCN1C (configuration not stated)
inactive: inhibition [3] 3% | outcome [5] | outcome [6] | outcome [7] | outcome [8]
active: growth inhibition [1] 98% | inhibition [2] 100% | growth inhibition [4] 99%

CCc1ccc(CN2CCC(CN(C(=O)c3ccccc3)c3ccc(Cl)cc3)CC2)cc1
active: growth inhibition [1] 95% | growth inhibition [4] 96%
inactive: inhibition [2] 12% | inhibition [3] -4% | outcome [5] | outcome [6] | outcome [7] | outcome [8]

Cc1[nH]c2ccccc2c1C1CCN(CC2CCC(NC(=O)/C=C/c3ccc(Cl)c(Cl)c3)CC2)CC1 (configuration not stated)
inactive: inhibition [2] 15% | inhibition [3] 1% | outcome [5] | outcome [6] | outcome [7] | outcome [8]
active: growth inhibition [1] 93% | growth inhibition [4] 101%

CNC(=O)c1ccc2[nH]cc(C3CCN(CC4CCC(NC(=O)/C=C/c5ccccc5Cl)CC4)CC3)c2c1 (configuration not stated)
active: growth inhibition [4] 100%
inactive: growth inhibition [1] 19% | inhibition [2] 12% | inhibition [3] 3% | outcome [5] | outcome [6] | outcome [7] | outcome [8]

S=C(Nc1ccc2c(c1)OCCO2)NC1CCC(CN2CCC(c3c[nH]c4ccccc34)CC2)CC1 (configuration not stated)
inactive: growth inhibition [1] 7% and 1% | inhibition [2] 31% and 32% | inhibition [3] -8% and -1% | outcome [5] | outcome [6] | outcome [7] | outcome [8]
active: growth inhibition [4] 96% and 92%

c1ccc2c(NCCCCCCNc3c4c(nc5ccccc35)CCCC4)c3c(nc2c1)CCCC3
inactive: inhibition [3] 3% | outcome [5] | outcome [6] | outcome [7] | outcome [8]
active: growth inhibition [1] 51% | inhibition [2] 90% | growth inhibition [4] 100%

O=C(NCCCCN1CCC(c2ccc3c(c2OCCO)CCCC3)CC1)c1sc(-c2ccc(C(F)(F)F)cc2)nc1CO
active: growth inhibition [4] 95%
inactive: growth inhibition [1] 20% | inhibition [2] 37% | inhibition [3] -6% | outcome [5] | outcome [6] | outcome [7] | outcome [8]

COc1cccc(O)c1CNCC(O)c1cccc(C(F)(F)F)c1 (configuration not stated)
inactive: inhibition [2] 31% | inhibition [3] 4% | outcome [5] | outcome [6] | outcome [7] | outcome [8]
active: growth inhibition [1] 96% | growth inhibition [4] 98%

O=C(/C=C/c1cccs1)NC1CCC(CN2CCC(c3c[nH]c4ccccc34)CC2)CC1 (configuration not stated)
active: growth inhibition [4] 82%
inactive: growth inhibition [1] 29% | inhibition [2] 33% | inhibition [3] -1% | outcome [5] | outcome [6] | outcome [7] | outcome [8]

O=C(NC1CCC(CN2CCC(c3c[nH]c4ccccc34)CC2)CC1)c1csc(-c2ccc(C(F)(F)F)cc2Cl)n1 (configuration not stated)
inactive: inhibition [2] 32% | inhibition [3] -3% | outcome [5] | outcome [6] | outcome [7] | outcome [8]
active: growth inhibition [1] 75% | growth inhibition [4] 99%

Cc1cccc(C(=O)Nc2ccnc(N(C)C3CCN(Cc4cccc(O)c4)CC3)c2)c1
inactive: inhibition [2] 5% | inhibition [3] -1% | outcome [5] | outcome [6] | outcome [7] | outcome [8]
active: growth inhibition [1] 62% | growth inhibition [4] 89%

O=C(C=Cc1ccccc1Br)NC1CCC(CN2CCC(c3c[nH]c4ccccc34)CC2)CC1 (configuration not stated)
inactive: inhibition [2] 36% and 43% | inhibition [3] 4% | outcome [5] | outcome [6] | outcome [7] | outcome [8]
32% (inactive) and 57% (active): growth inhibition [1]
active: growth inhibition [4] 101% and 102%

O=C(/C=C/c1ccccc1O)NC1CCC(CN2CCC(c3c[nH]c4ccccc34)CC2)CC1 (configuration not stated)
inactive: inhibition [2] 11% and 22% | inhibition [3] -1% and 5% | outcome [5] | outcome [6] | outcome [7] | outcome [8]
active: growth inhibition [4] 101% and 103%
73% (active) and 45% (inactive): growth inhibition [1]

CO[C@@H]1C[C@@H](C(=O)Nc2ccccc2)N(c2ccc(C#N)c3ccccc23)C1
active: growth inhibition [1] 100% | growth inhibition [4] 98%
inactive: inhibition [2] 7% | inhibition [3] 6% | outcome [5] | outcome [6] | outcome [7] | outcome [8]

Oc1ccc2[nH]cc(C3=CCN(CCc4ccccc4)CC3)c2c1
active: growth inhibition [1] 60% | growth inhibition [4] 96%
inactive: inhibition [2] 11% | inhibition [3] 3% | outcome [5] | outcome [6] | outcome [7] | outcome [8]

CC(=O)N(Cc1cccc(-c2cccc(CNCc3ccc4c(c3)OCO4)c2)c1)C1CCN(Cc2ccccc2)CC1
active: growth inhibition [4] 95%
inactive: growth inhibition [1] 21% | inhibition [2] 16% | inhibition [3] -5% | outcome [5] | outcome [6] | outcome [7] | outcome [8]

Cc1cc(-c2ncc[nH]2)ccc1-c1ccc(C(=O)N2CCc3cc4c(cc32)C2(CCN(C)CC2)CO4)cc1
active: growth inhibition [1] 98% | growth inhibition [4] 101%
inactive: inhibition [2] 32% | inhibition [3] 0% | outcome [5] | outcome [6] | outcome [7] | outcome [8]

Oc1ccccc1CNCC(O)c1cc(C(F)(F)F)cc(C(F)(F)F)c1 (configuration not stated)
active: growth inhibition [1] 100% | growth inhibition [4] 99%
inactive: inhibition [2] 15% | inhibition [3] 4% | outcome [5] | outcome [6] | outcome [7] | outcome [8]

N#Cc1c(F)cc(N2CCC(NCC[C@H](N)Cc3ccc(F)c(F)c3)CC2)cc1F
active: inhibition [2] 70% | growth inhibition [4] 102%
inactive: growth inhibition [1] 26% | inhibition [3] 4% | outcome [5] | outcome [6] | outcome [7] | outcome [8]
